The target in assay [1] is Glucocorticoid receptor (Homo sapiens) (UniProt P04150). Put plainly: qHTS assay for small molecule agonists of glucocorticoid receptor signaling (AID 588532; active = well fitted curve in the direction sought with a large enough effect in the signal ratio, with a control signal flat; the % refers to the signal ratio;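 note: 100% = dexamethasone at 0.1 µM and 0% = DMSO only wells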). To be noted: HeLa MMTV-bla, beta-lactamase ratio, agonist, 18 h; activation: stronger effect = higher value, percent of dexamethasone control, DMSO zero. An outline of the steps: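 Quantitative HTS using CellSensor MMTV-bla HeLa cells in charcoal/dextran-treated serum; compounds tested up to 92 uM. After 18 h at 37 C, CCF4 dye reported reporter induction.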

The target is the same in assay [2]. Put plainly: qHTS assay for small molecule antagonists of glucocorticoid receptor signaling (AID 588533; active = well fitted inhibition curve with a large enough effect in the signal ratio, with a control signal flat, not every such curve was filed as active; the % refers to the signal ratio;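 note: cells stimulated with 2 nM dexamethasone as agonist; % is set by controls: 0 for no effect and ±100 for the full control effect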). In outline: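 Antagonist-mode qHTS: compound titrations added to GRE-bla HeLa cells, then dexamethasone 2 nM final; 18 h, 37 C. CCF4 FRET fluorescence normalized to dexamethasone and DMSO; IC50 from Hill fit.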
A short description of assay [3]: qHTS assay for small molecule antagonists of peroxisome proliferator-activated receptor delta signaling (AID 588535; active = well fitted inhibition curve with a large enough effect in the signal ratio, with a control signal flat, not every such curve was filed as active; the % refers to the signal ratio;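 for max response: cells co-treated with a PPAR-delta agonist as stimulator during compound exposure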). To be noted: HEK293T PPARd-UAS-bla, beta-lactamase FRET ratio, 18 h; 460 nm channel. An outline of the steps: (§1)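 Cell-based beta-lactamase assay in antagonist mode: 4000 HEK293T PPAR-delta-UAS-bla cells per well, 5 hr preincubation then 18 hr compound incubation at 37 C. IC50 obtained by Hill equation fitting.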
On the technique in general: qHTS replaces the single test concentration by a dilution series.

For assay [4], the target named is Peroxisome proliferator-activated receptor delta (Homo sapiens) (UniProt Q03181). The description is as above. An outline of the steps: as §1
For assay [5], the target named is Peroxisome proliferator-activated receptor gamma (Homo sapiens) (UniProt P37231). Put plainly: qHTS assay for small molecule agonists of peroxisome proliferator-activated receptor gamma signaling (AID 588536; active = well fitted curve in the direction sought with a large enough effect in the signal ratio, with a control signal flat, not every such curve was filed as active; the % refers to the signal ratio;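 note: 0% = DMSO basal wells and 100% = rosiglitazone at 2 µM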). An outline of the steps: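 HEK293 UAS-bla reporter line, 1% charcoal/dextran FBS; titration, 16 h, 37 C; CCF4 loading 2 h RT; fluorescence 460/530 nm. Normalized to rosiglitazone 2 uM = 100%, DMSO = 0%.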

Assay [6] deals with Thyroid hormone receptor beta (Homo sapiens) (UniProt P10828). Put plainly: qHTS assay for small molecule agonists of thyroid hormone receptor beta signaling (AID 588545). An outline of the steps: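 In this cell-based screen, titrated compounds act on HEK 293 cells held in medium with 2% charcoal/dextran FBS, NEAA and pyruvate for 18 hrs at 37 C. Responses are expressed relative to T3 (10 nM) as 100% and basal DMSO as 0%.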

The target is the same in assay [7]. The experiment in a line: qHTS assay for small molecule antagonists of thyroid hormone receptor beta signaling (AID 588547; active = well fitted inhibition curve with a large enough effect in the signal ratio, with a control signal flat, not every such curve was filed as active; the % refers to the signal ratio;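 note: cells stimulated with 0.4 nM T3 agonist during compound exposure; series mostly up to about 77 µM; % is set by controls: 0 for no effect and ±100 for the full control effect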). To be noted: TR-UAS-bla HEK293, beta-lactamase ratio, antagonist mode, 18 h. In outline:
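Inhibition of T3-driven (0.4nM final) beta-lactamase reporter activity was measured over 0.59 nM to 92 uM compound after 18 h at 37 C. The cells were GripTite HEK293 TR-UAS-bla in charcoal/dextran-stripped serum, with CCF4 ratio read-out and IC50 from Hill fits.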

Assay [8] in a line: qHTS assay for small molecule activators of the p53 signaling pathway (AID 651743; active = well fitted activation curve with a large enough effect in the signal ratio, not every such curve was filed as active; the % refers to the signal ratio; note: series mostly up to about 92 µM; % of control where 0% means no effect). The conditions noted are these: HCT-116 p53RE-bla, beta-lactamase FRET ratio, 16 h; activation: stronger effect = higher value. An outline of the steps:
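Screen for p53 pathway agonists uses stably transfected p53RE-bla HCT-116 cells, 4,000 per well, treated 16 h at 37 C with compounds in DMSO.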

Assay [9] can be described thus: qHTS assay for small molecule activators of the nuclear factor-kappa B (NF-kB) signaling pathway (AID 651749; active = well fitted activation curve with a large enough effect in the signal ratio; the % refers to the signal ratio; note: series mostly up to about 77 µM; % of control where 0% means no effect). To be noted: NF-kB-bla ME-180 cells, beta-lactamase FRET ratio, 16 h; activation: stronger effect = higher value. In outline: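 Stably transfected ME-180 line; NF-kB response element upstream of beta-lactamase. Treatment: compound or DMSO, 16 hr. Detection: fluorescent FRET substrate.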

The nature of assay [10]: qHTS assay for environmental chemicals that activate the Aryl hydrocarbon Receptor (AhR) signaling pathway (AID 651777; active = well fitted curve in the direction sought with a large enough effect; an effect the other way counts as inactive or inconclusive; note: % of control where 0% means no effect; nearly all actives have a fitted effect of over 15% in size). To be noted: 1A2-DRE human hepatoma cells, luciferase, 24 h; activation: stronger effect = higher value. An outline of the steps:
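1A2-DRE human hepatoma reporter line; 1,200 cells/well; cmpd or DMSO 24 h, 37 C/5% CO2; One-Glo 30 min RT; luciferase lum.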

Assay [11] has as its target Peroxisome proliferator-activated receptor alpha (Homo sapiens) (UniProt Q07869). The experiment in a line: qHTS assay for small molecule agonists of the peroxisome proliferator-activated receptor alpha (PPARalpha) signaling pathway (AID 651778; active = well fitted curve in the direction sought with a large enough effect; an effect the other way counts as inactive or inconclusive; note: potency is the fitted concentration of half-maximal effect). The conditions noted are these: PathHunter PPARalpha complementation, chemiluminescence, 6 h; max response: stronger effect = higher value. An outline of the steps:
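Chemiluminescence from complemented enzyme reported PPARalpha activation in cells after 6 hr of compound treatment at 37 C. The detection reagent was incubated for 60 min at room temperature, and compounds were scored as agonists.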

A short description of assay [12]: qHTS assay for small molecule agonists of the antioxidant response element (ARE) signaling pathway measured by Nrf2-dependant transcriptional activity (AID 720636; active = well fitted curve in the direction sought with a large enough effect in the repeat runs; an effect the other way counts as inactive or inconclusive;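 note: HepG2 cells with an ARE-driven luciferase reporter; % of control where 0% means no effect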). An outline of the steps: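 Cells: ARE-luc HepG2 with Nrf2-responsive luciferase. Medium contained 1% dialyzed FBS. Compound exposure lasted 16 hr at 37 C and 5% CO2, followed by ONE-Glo luciferase detection.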

The nature of assay [13]: qHTS assay for small molecule agonists of the antioxidant response element (ARE) signaling pathway measured by Nrf2-dependant transcriptional activity - cell viability counter screen (AID 720653; active = well fitted curve in the direction sought with a large enough effect in the repeat runs; an effect the other way counts as inactive or inconclusive; note: % is set by controls: 0 for no effect and ±100 for the full control effect). The conditions noted are these: ARE-bla HepG2 viability, CellTiter-Glo ATP luminescence, 16 h; max response: stronger effect = lower value. An outline of the steps: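 Cytotoxicity counter screen: intracellular ATP quantified by CellTiter-Glo luminescence in the same ARE-bla HepG2 plates, after 16 h compound exposure and a 2 h beta-lactamase substrate step.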

Assay [14] in a line: qHTS assay for cell viability of HEK293 cells (AID 743288; active = well fitted curve in the direction sought with a large enough effect; an effect the other way counts as inactive or inconclusive; note: % is set by controls: 0 for no effect and ±100 for the full control effect; nearly all actives have a fitted effect of over 50% in size). The conditions noted are these: ATP luminescence (CellTiter-Glo), 18 h; max response: stronger effect = lower value. An outline of the steps: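 The Tox21 protocol used parental HEK293 cells treated for 18 h at 37 C with compounds delivered by pintool; ATP-coupled luminescence after 30 min at room temperature gave viability.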

Assay [15] is described as follows: qHTS assay for cell viability of the p53RE-bla HCT-116 cell line (AID 743292; active = well fitted curve in the direction sought with a large enough effect; an effect the other way counts as inactive or inconclusive; note: % is set by controls: 0 for no effect and ±100 for the full control effect; nearly all actives have a fitted effect of over 55% in size). An outline of the steps:
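HCT-116 p53RE-bla cells seeded 4,000/well; 5 h at 37 C; compound (DMSO) added; 16 h at 37 C; CellTiter-Glo added, 30 min RT; luminescence read.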

Assay [16] concerns the target Nuclear receptor subfamily 1 group I member 2 (Rattus norvegicus) (UniProt Q9R1A7). Put plainly: qHTS assay for small molecule activators of the rat pregnane X receptor (rPXR) signaling pathway (AID 651751; call rule not given here; note: 0% is about no effect). The conditions noted are these: rPXR reporter cells, luciferase (One-Glo), 24 h.
Assay [17] concerns the target Peroxisome proliferator-activated receptor delta (Homo sapiens) (UniProt Q03181). The experiment in a line: qHTS assay for small molecule agonists of peroxisome proliferator-activated receptor delta signaling (AID 588534).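 Note: 0% = DMSO basal wells and 100% = positive control agonist at 10 µM.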 In outline: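 Reporter cells were plated and held 5 hrs at 37 C before compounds were added. After 18 hrs at 37 C, CCF4 dye was loaded for 2 hrs at RT and fluorescence measured.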

Assay [18] concerns the target Peroxisome proliferator-activated receptor gamma (Homo sapiens) (UniProt P37231). Put plainly: qHTS assay for small molecule antagonists of peroxisome proliferator-activated receptor gamma signaling (AID 588537; active = well fitted inhibition curve with a large enough effect in the signal ratio, with a control signal flat, not every such curve was filed as active; the % refers to the signal ratio;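 note: reporter cells co-stimulated with 50 nM rosiglitazone agonist during compound treatment; % of control where 0% means no effect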). An outline of the steps: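 Inhibitors of agonist-stimulated UAS-bla reporter activity were sought in HEK293 cells; rosiglitazone (50 nM) defined full signal and DMSO baseline. Curves fitted to Hill model gave IC50 and efficacy.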

Assay [19] has as its target Vitamin D3 receptor (Homo sapiens) (UniProt P11473). Put plainly: qHTS assay for small molecule antagonists of vitamin D receptor signaling (AID 588541).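 Note: receptor activated by calcitriol during compound treatment; series mostly up to about 77 µM; % is set by controls: 0 for no effect and ±100 for the full control effect.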 In outline: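 Antagonist-mode beta-lactamase reporter assay: HEK293T VDR-UAS-bla cells were exposed to titrated compound alongside 1-alpha,25-dihydroxyvitamin D3 at 3 nM final for 16 h. Values were normalized to the 50 nM agonist control and DMSO basal, with IC50 and efficacy from Hill equation fits.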

The target is the same in assay [20]. The experiment in a line: qHTS assay for small molecule agonists of vitamin D receptor signaling (AID 588543).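 Note: 0% = DMSO basal and 100% = reference agonist control.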 An outline of the steps: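 qHTS in agonist mode: compound titrations stimulate a VDR-driven β-lactamase reporter in HEK293T cells over 16 h at 37 °C. Response normalized to 50 nM 1α,25-dihydroxyvitamin D3 = 100%, DMSO = 0%; Hill fitting gives EC50 and maximal response.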

In assay [21] the target is Retinoic acid receptor RXR-alpha (Homo sapiens) (UniProt P19793). The experiment in a line: qHTS assay for small molecule agonists of retinoid X receptor alpha signaling (AID 588544).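 Note: 0% = DMSO basal wells and 100% = reference agonist.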
Assay [22] in a line: qHTS assay for small molecule activators of the human pregnane X receptor (PXR) signaling pathway (AID 720659; call rule not given here; note: 0% is about no effect).

Structures are written as SMILES. Inconclusive results are not listed. The source made the active and inactive calls. Unless noted, calls come from the whole dose curve.

Sequence of Glucocorticoid receptor (Homo sapiens) (P04150 whole entry, looked up): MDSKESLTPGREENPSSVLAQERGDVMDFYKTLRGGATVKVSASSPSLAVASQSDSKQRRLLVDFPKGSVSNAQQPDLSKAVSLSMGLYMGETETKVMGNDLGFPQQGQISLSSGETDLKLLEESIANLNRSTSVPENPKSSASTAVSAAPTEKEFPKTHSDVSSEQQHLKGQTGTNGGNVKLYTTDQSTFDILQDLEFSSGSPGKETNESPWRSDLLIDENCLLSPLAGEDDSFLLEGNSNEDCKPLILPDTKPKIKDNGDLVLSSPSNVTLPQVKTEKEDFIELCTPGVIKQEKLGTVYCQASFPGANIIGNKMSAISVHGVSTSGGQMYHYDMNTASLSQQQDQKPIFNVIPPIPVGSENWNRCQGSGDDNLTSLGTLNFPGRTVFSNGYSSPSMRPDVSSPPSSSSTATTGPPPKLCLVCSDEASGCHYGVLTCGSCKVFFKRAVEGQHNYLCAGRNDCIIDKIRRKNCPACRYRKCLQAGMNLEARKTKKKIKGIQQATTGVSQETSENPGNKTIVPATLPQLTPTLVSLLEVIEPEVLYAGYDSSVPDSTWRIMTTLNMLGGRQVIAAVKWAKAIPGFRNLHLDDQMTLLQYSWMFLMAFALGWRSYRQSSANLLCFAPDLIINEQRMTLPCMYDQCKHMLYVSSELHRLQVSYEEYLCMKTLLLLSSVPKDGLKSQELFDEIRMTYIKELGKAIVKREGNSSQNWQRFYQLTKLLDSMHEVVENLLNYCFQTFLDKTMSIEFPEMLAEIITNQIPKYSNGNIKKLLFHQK
Sequence of Peroxisome proliferator-activated receptor delta (Homo sapiens) (Q03181 whole entry, looked up): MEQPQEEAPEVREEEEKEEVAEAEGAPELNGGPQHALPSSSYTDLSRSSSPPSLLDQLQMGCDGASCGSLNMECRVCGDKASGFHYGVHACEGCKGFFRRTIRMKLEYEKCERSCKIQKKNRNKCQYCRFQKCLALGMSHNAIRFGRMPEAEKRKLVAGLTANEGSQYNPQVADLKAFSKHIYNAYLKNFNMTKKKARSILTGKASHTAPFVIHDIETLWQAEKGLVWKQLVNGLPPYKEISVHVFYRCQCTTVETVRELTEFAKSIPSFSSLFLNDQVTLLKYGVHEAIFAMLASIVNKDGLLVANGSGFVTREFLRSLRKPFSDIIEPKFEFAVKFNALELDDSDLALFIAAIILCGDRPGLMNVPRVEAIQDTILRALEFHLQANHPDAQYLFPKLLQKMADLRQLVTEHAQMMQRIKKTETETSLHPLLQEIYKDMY
Sequence of Thyroid hormone receptor beta (Homo sapiens) (P10828 whole entry, looked up): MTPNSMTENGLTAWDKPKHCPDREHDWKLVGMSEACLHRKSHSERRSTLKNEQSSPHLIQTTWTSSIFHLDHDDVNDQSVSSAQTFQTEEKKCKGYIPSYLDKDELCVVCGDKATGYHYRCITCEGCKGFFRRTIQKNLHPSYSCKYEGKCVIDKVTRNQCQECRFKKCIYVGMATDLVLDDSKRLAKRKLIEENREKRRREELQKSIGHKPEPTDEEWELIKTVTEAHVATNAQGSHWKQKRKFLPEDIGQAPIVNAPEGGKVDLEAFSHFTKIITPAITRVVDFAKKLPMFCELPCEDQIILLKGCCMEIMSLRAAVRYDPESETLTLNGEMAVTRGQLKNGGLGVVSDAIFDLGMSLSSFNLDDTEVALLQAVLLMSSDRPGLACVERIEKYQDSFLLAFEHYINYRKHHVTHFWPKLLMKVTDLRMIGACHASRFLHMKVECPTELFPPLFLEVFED
Sequence of Peroxisome proliferator-activated receptor gamma (Homo sapiens) (P37231 whole entry, looked up): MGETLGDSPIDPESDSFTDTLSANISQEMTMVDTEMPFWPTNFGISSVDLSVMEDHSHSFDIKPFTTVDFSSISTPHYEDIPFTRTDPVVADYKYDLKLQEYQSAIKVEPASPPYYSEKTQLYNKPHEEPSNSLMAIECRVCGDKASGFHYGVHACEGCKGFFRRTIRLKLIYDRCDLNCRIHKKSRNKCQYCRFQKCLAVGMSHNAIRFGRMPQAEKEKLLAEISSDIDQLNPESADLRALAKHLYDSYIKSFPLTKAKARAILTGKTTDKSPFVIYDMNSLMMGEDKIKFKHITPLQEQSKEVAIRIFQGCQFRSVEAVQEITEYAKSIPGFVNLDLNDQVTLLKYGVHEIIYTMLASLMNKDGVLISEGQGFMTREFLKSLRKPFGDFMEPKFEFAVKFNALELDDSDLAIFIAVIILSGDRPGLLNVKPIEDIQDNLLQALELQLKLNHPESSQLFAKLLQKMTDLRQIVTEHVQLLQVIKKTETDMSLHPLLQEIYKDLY
Sequence of Vitamin D3 receptor (Homo sapiens) (P11473 whole entry, looked up): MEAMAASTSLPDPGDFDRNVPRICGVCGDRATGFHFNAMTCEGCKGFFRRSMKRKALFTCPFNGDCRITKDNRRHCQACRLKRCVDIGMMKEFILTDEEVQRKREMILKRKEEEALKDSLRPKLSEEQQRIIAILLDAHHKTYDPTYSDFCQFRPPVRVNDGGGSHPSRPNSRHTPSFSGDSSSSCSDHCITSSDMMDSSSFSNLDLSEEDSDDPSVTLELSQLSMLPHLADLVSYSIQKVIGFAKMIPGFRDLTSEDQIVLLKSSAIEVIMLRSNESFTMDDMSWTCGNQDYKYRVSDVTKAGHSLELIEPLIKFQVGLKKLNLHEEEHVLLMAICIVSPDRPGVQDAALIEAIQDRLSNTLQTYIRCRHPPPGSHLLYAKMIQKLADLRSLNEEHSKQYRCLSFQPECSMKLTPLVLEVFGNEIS
Sequence of Nuclear receptor subfamily 1 group I member 2 (Rattus norvegicus) (Q9R1A7 whole entry, looked up): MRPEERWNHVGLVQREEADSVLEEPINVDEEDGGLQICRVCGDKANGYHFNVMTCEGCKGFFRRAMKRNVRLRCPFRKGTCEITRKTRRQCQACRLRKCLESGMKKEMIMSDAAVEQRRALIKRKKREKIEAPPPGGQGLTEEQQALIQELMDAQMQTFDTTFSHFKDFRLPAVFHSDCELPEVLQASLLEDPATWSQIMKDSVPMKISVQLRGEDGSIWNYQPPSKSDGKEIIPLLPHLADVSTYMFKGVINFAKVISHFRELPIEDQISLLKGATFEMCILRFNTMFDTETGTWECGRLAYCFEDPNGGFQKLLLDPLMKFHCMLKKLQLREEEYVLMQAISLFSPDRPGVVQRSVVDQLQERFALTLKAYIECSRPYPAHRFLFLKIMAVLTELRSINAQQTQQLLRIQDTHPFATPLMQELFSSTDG
Sequence of Peroxisome proliferator-activated receptor alpha (Homo sapiens) (Q07869 whole entry, looked up): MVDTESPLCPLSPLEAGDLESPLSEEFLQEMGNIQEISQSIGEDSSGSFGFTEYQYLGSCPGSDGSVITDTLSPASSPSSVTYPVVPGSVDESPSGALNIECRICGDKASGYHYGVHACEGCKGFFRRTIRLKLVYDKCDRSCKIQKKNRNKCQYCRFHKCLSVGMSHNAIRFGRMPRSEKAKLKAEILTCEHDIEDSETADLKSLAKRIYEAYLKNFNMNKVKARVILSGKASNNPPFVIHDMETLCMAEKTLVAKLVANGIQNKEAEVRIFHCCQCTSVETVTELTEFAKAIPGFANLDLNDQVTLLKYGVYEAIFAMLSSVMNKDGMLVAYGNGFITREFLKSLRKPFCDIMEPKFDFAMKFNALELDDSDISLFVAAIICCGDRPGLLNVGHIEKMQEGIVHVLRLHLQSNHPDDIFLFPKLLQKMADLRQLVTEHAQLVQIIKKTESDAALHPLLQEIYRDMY
Sequence of Retinoic acid receptor RXR-alpha (Homo sapiens) (P19793 whole entry, looked up): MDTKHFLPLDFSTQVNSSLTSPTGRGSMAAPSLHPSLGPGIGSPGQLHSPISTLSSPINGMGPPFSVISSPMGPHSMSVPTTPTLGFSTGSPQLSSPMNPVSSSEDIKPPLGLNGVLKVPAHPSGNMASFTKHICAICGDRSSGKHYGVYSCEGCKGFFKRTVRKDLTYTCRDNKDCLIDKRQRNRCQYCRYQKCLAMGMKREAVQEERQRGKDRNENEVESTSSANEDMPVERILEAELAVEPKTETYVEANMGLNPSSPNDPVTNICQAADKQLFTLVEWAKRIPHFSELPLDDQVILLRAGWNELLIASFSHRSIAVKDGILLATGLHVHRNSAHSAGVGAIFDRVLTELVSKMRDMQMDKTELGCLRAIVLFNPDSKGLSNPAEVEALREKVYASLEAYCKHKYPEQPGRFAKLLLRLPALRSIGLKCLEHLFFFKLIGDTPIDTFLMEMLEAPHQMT

For the compound `CCOC(=O)C(C)OC(=O)c1cc(Oc2ccc(C(F)(F)F)cc2Cl)ccc1[N+](=O)[O-]` (stereo not drawn), the activation in assay [1] is 2.93% (inactive); in assay [8], 0.27% (inactive); in assay [9], 0.301% (inactive); in [10] it was 4.56% (inactive). Moreover, the Potency entry in assay [2], in assay [4], in [5], in assay [6], in assay [12] and in assay [15] was “inactive” throughout. The max response in assay [3] is 34.5%; in assay [13], -9.47% (inactive); in assay [14], -22.9% (inactive); in [16], 4.28% (inactive). Further, the activity change % (negative = inhibition) in assay [7] is 11.5% (inactive). Moreover, in assay [11], the Potency is 35.5 µM (active).

On to `Cc1ccc(C)c([N+](=O)[O-])c1`, for which, in assay [17], the outcome was inactive.

With `CCc1cnc(C2=NC(C)(C(C)C)C(=O)N2)c(C(=O)O)c1` (stereo not drawn), the activation in [1] was -7.69% (inactive). Moreover, the compound was classed as inactive in assay [17], in assay [20] and in assay [22]. The max response in assay [3] is 6.03%; in [13] it was 16.5% (inactive); in [14], 4.64% (inactive); in assay [16], -2.79% (inactive). The Potency result in assay [4], in assay [5], in assay [18], in assay [19], in assay [21] and in assay [6] was “inactive” throughout. The Potency result in assay [12] is “inactive”. Also, the activity change % (negative = inhibition) in assay [7] is -0.801% (inactive).
